Experimental data taken from PubChem BioAssay AID1159580 (chemical genetic matrix, 2015).
Where “and” joins values, the source holds several entries; their conditions need not be identical. Equal entries are not always repeated. In all, about 5,500 compounds went through this assay and about 2,000 (36%) were called active. About 18% were inconclusive and are not listed. Rule as the data show it: active = normalized growth mostly below about 0.91 (no sharp cut-off); inconclusive = no clear call, values can overlap the other calls; inactive = mostly above about 0.92. Some of the results follow.

Experiment: chemical genetic growth profiling, strain panel (AID 1159580);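 also: tested at 20 µM; growth read once vehicle control cultures reached saturation at 30 °C; 1 = growth at the plate median or of vehicle wells; lower values mean less growth of the strain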
Details: S. cerevisiae deletion strains, growth OD

Measured: normalized growth

CC(=O)C1CCC2C3CCC4C[C@H](O)CCC4(C)C3C[C@H](O)C12C (some centres not stated)
inactive: locus YAL013W, strain DEP1, active compounds read low 1.03 | locus YAL021C, strain ccr4, active compounds read low 0.96 | locus YAL026C, strain drs2, active compounds read low 0.984 | locus YAL030W, strain snc1, active compounds read low 0.971 | locus YBL061C, strain skt5, active compounds read low 0.989 | locus YBR009C, strain hhf1, active compounds read low 0.963 | locus YBR021W, strain FUR4, active compounds read low 1.02 | locus YBR023C, strain chs3, active compounds read low 0.989 | locus YBR171W, strain sec66, active compounds read low 0.961 | locus YBR229C, strain ROT2, active compounds read low 1.03 | locus YBR231C, strain swc5, active compounds read low 0.993 | locus YBR279W, strain paf1, active compounds read low 0.98 | locus YCL011C, strain gbp2, active compounds read low 0.957 | locus YCL016C, strain dcc1, active compounds read low 0.97 | locus YCL029C, strain bik1, active compounds read low 1 | locus YCL069W, strain vba3, active compounds read low 0.968 | locus YCR088W, strain abp1, active compounds read low 0.972 | locus YDL005C, strain med2, active compounds read low 0.971 | locus YDL035C, strain GPR1, active compounds read low 1.09 | locus YDL040C, strain nat1, active compounds read low 0.982 | locus YDL074C, strain BRE1, active compounds read low 1.16 | locus YDL101C, strain DUN1, active compounds read low 1.02 | locus YDL134C, strain PPH21, active compounds read low 1.05 | locus YDL185W, strain tfp1, active compounds read low 0.999 | locus YDL192W, strain arf1, active compounds read low 1.02 | locus YDR001C, strain nth1, active compounds read low 0.956 | locus YDR069C, strain doa4, active compounds read low 0.945 | locus YDR101C, strain arx1, active compounds read low 1.01 | locus YDR137W, strain rgp1, active compounds read low 0.966 | locus YDR150W, strain NUM1, active compounds read low 1.04 | locus YDR159W, strain sac3, active compounds read low 0.982 | locus YDR162C, strain NBP2, active compounds read low 1.04 | locus YDR195W, strain ref2 0.956 | locus YDR297W, strain sur2, active compounds read low 0.976 | locus YDR318W, strain mcm21, active compounds read low 1.02 | locus YDR334W, strain swr1, active compounds read low 0.962 | locus YDR335W, strain msn5, active compounds read low 0.982 | locus YDR388W, active compounds read low 1.01 | locus YDR392W, strain spt3, active compounds read low 0.978 | locus YDR502C, strain sam2, active compounds read low 1.01 | locus YEL003W, strain gim4, active compounds read low 0.979 | locus YEL037C, strain rad23, active compounds read low 0.972 | locus YEL061C, strain CIN8 (second series), active compounds read low 0.973 | locus YEL061C, strain CIN8, active compounds read low 1.03 | locus YER015W, strain faa2, active compounds read low 0.968 | locus YER016W, strain bim1, active compounds read low 0.971 | locus YER110C, active compounds read low 0.987 | locus YER111C, strain swi4, active compounds read low 0.978 | locus YER155C, strain BEM2 (second series), active compounds read low 0.979 | locus YER155C, strain BEM2, active compounds read low 1.02 | locus YER167W, strain BCK2, active compounds read low 1.02 | locus YFR010W, strain ubp6, active compounds read low 0.975 | locus YGL078C, strain dbp3, active compounds read low 0.995 | locus YGL086W, strain mad1, active compounds read low 1.01 | locus YGL167C, strain pmr1, active compounds read low 0.96 | locus YGL173C, strain kem1, active compounds read low 0.965 | locus YGL227W, strain vid30, active compounds read low 0.972 | locus YGL240W, strain doc1, active compounds read low 0.984 | locus YGL248W, strain PDE1, active compounds read low 1.08 | locus YGL253W, strain hxk2, active compounds read low 0.963 | locus YGR078C, strain PAC10, active compounds read low 1.07 | locus YGR135W, strain pre9, active compounds read low 0.998 | locus YGR252W, strain gcn5, active compounds read low 1.06 | locus YHR013C, strain ard1, active compounds read low 0.942 | locus YHR027C, strain rpn1, active compounds read low 0.971 | locus YHR030C, strain SLT2, active compounds read low 1.01 | locus YHR079C, strain IRE1 (second series), active compounds read low 1.01 | locus YHR079C, strain IRE1, active compounds read low 1.02 | locus YHR094C, strain hxt1, active compounds read low 1 | locus YHR129C, strain ARP1, active compounds read low 1.04 | locus YHR142W, strain chs7, active compounds read low 0.953 | locus YHR200W, strain rpn10, active compounds read low 1.01 | locus YIL066C, strain RNR3, active compounds read low 1.04 | locus YIL073C, strain SPO22, active compounds read low 1.12 | locus YIL125W, strain kgd1, active compounds read low 1.01 | locus YIR030C, strain dcg1, active compounds read low 1.01 | locus YJL092W, strain hpr5, active compounds read low 0.964 | locus YJL095W, strain BCK1 (second series), active compounds read low 0.961 | locus YJL095W, strain BCK1, active compounds read low 1.07 and 1.01 | locus YJL115W, strain asf1, active compounds read low 0.963 | locus YJL129C, strain trk1, active compounds read low 0.968 | locus YJL134W, strain LCB3, active compounds read low 1.01 | locus YJL154C, strain vps35, active compounds read low 0.968 | locus YJL164C, strain tpk1, active compounds read low 0.96 | locus YJL166W, strain qcr8, active compounds read low 0.975 | locus YJL168C, strain set2, active compounds read low 0.987 | locus YJL187C, strain SWE1 (second series), active compounds read low 1.04
